Inconclusive results are not listed. Values without a mark were called inactive. Calls follow the shape of the dose curve; as a rule, active = well fitted cell-killing curve with a large enough effect; inconclusive = small, poorly fitted or top-dose-only effect; inactive = flat fitted curve, though single readings scatter.
Experiment: qHTS assay to identify small molecule inhibitors of chordoma cells - UCH-2 (AID 1259356)
Conditions: UCH-2 chordoma viability, CellTiter-Glo ATP luminescence, 48 h; series mostly up to 46.1 µM; activity change, negative = inhibition: at the top concentration
From the text: NIH Chemical Genomics Center [NCGC]
Chordoma is a rare and slow growing tumor that can occur anywhere along the spine, from the base of the skull to the tailbone. Current treatment options for chordoma is surgery and radiation therapy for those who are not candidates for surgery. But chordomas tend to return in the same location or surrounding areas of the original tumor after surgery and/or radiation. Chemotherapy can slow down the progression of the tumor. As chordoma is slow growing, the general cytotoxic agents that kill fast growing cells are ineffective, and some patients have been reported to respond to molecularly targeted drugs.
NCATS Pharmaceutical Collection (NPC) containing approximately 3000 clinically approved and investigational drugs were used to screen at 15 concentrations in a chordoma cell lines, UCH-2, to identify small molecule compounds that can inhibit chordoma cell growth.
NCGC Assay Protocol Summary:
Human chordoma cell line UCH-2 was dispensed at 800 per well in 4uL of culture medium into white solid bottom 1536-well plates (Corning Life Sciences, Corning, NY) using a Multidrop Combi (Thermo Scientific, Waltham, MA) dispenser. The assay plates were incubated at 37 C and 5% CO2 for an overnight, and then 23nL of compounds dissolved in DMSO and positive control were transferred using a Pintool station (Wako, San Diego, CA). Compound treatment was followed by the addition of 1uL of the combination compounds (1uM Auranofin, 500nM each of Camptothecin, Doxorubicin, Rubitecan, and Topotecan) and assay medium to each well of the assay plates using Flying Reagent Dispenser (FRD, Aurora Discovery, San Diego, CA). The assay plates were incubated at 37 C and 5% CO2 for 48hr. Then 5uL of CellTiter-Glo reagent (Promega Corporation, Madison, WI) was added to each well of the assay plates using FRD. After 30min incubation at room temperature, the luminescence signal was quantified using a ViewLux plate reader (PerkinElmer, Shelton, CT).
% is scaled to controls: 0 for no effect and ±100 for the full control effect.

Row | Structure (SMILES) | activity change, negative = inhibition
1 | CC(=O)OCC1=C(C(=O)O)N2C(=O)[C@@H](NC(=O)Cc3ccccc3)[C@H]2SC1 | 3.35%
2 | Cc1cc2nc3c(=O)[nH]c(=O)nc-3n(C[C@H](O)[C@H](O)[C@H](O)COP(=O)(O)OP(=O)(O)OC[C@H]3O[C@@H](n4cnc5c(N)ncnc54)[C@H](O)[C@@H]3O)c2cc1C | -0.786%
3 | CCOC(=O)c1c[nH]c2cc(OCC(C)C)c(OCC(C)C)cc2c1=O | -17.8%
4 | NCCO/C=C/[C@H](N)C(=O)O | 4.19%
5 | COc1ccc(-c2noc(CC(=O)O)c2-c2ccc(OC)cc2)cc1 | 3.38%
6 | O=C(CO)[C@@H](O)[C@H](O)[C@@H](O)C(=O)O | 14.6%
7 | FC(F)(F)C(F)(F)C(F)(F)C(F)(F)C(F)(F)C(F)(F)F | 7.22%
8 | O=C(c1cc2ccccc2o1)N1CCN(Cc2ccccc2)CC1 | -0.483%
9 | COc1ccc(/C=C/C(=O)OCCC(C)C)cc1 | 9.44%
10 | CN1C(C(=O)Nc2ccccn2)C(=O)c2sc(Cl)cc2S1(=O)=O (stereo not given) | 8.72%
11 | CCCC(CCC)C(=O)OC1C[C@H]2CC[C@@H](C1)[N+]2(C)C (stereo not given in full) | 1.61%
12 | C[C@H](CCCC(C)(C)O)[C@H]1CC[C@H]2[C@@H]3CC=C4C[C@@H](O)CC[C@]4(C)[C@H]3CC[C@]12C | 6.05%
13 | CCCCC | 2.99%
14 | O=C1CCC(=O)N1CO | -1.74%
15 | CC(C)=CCC/C(C)=C/CC/C(C)=C/CC/C=C(\C)CC/C=C(\C)CCC=C(C)C | 11%
16 | c1ccc2ccccc2c1 | -5.63%
17 | O=C(NNCS(=O)(=O)O)c1ccncc1 | -16%
18 | CO/N=C(/C(=O)N[C@@H]1C(=O)N2C(C(=O)O)=C(COC(N)=O)CS[C@H]12)c1ccco1 | -2.44%
19 | O=C(O)C1=C(CSc2nnnn2CS(=O)(=O)O)CS[C@@H]2[C@H](NC(=O)[C@H](O)c3ccccc3)C(=O)N12 | 0.119%
20 | OCC(O)CO | 1.11%

Row | Structure (SMILES) | activity change, negative = inhibition
21 | O[C@@H]([C@H](O)[C@H](O)CBr)[C@H](O)CBr | 7.83%
22 | CC[C@H]1OC(=O)[C@H](C)[C@@H](O[C@H]2C[C@@](C)(OC)[C@@H](O)[C@H](C)O2)C(C)[C@@H](O[C@@H]2O[C@H](C)C[C@H](N(C)C)[C@@H]2O)[C@](C)(OC)C[C@@H](C)C(=O)[C@H](C)[C@@H](O)[C@]1(C)O (stereo not given in full) | -12.8%
23 | CCCCCCCCCCCCCCCCCC(=O)OCC(C)O (stereo not given) | 1.51%
24 | CCCC(=O)O | 12.4%
25 | OCCN1CCN(CC/C=C2/c3ccccc3Sc3ccc(Cl)cc32)CC1 | -1.42% [at 20.6 µM]
26 | CCOC(=O)[C@@H](N)CS | 6.87%
27 | CC/C=C\C/C=C\C/C=C\C/C=C\C/C=C\C/C=C\CCC(=O)O | 5.47%
28 | CCC(=O)OC(OP(=O)(CCCCc1ccccc1)CC(=O)N1C[C@H](C2CCCCC2)C[C@H]1C(=O)O)C(C)C (stereo not given in full) | 13.6%
29 | CO | 4.33%
30 | CN(C)CCOc1ccc(/C(=C(/CCCl)c2ccccc2)c2ccccc2)cc1 | -3.29%
31 | O=S(=O)(O)CCCS(=O)(=O)O | -1.59%
32 | C#C[C@]1(O)CC[C@@H]2[C@H]3CCC4=CC(=O)CC[C@H]4[C@H]3C(=C)C[C@@]21CC | -15.3%
33 | CNCC(O)c1ccc(OC(=O)C(C)(C)C)c(OC(=O)C(C)(C)C)c1 (stereo not given) | -22.4% [at 20.6 µM]
34 | COc1ccc(C(=O)/C(Br)=C\C(=O)O)cc1 | -11.6%
35 | CO/N=C(\C(=O)N[C@@H]1C(=O)N2C(C(=O)O)=C(C[N+]3(C)CCCC3)CS[C@H]12)c1csc(N)n1 | 4.55%
36 | O=[N+]([O-])c1c(Cl)cccc1-c1c[nH]cc1Cl | 5.77%
37 | C/C(=C\C(=O)OCCCCCCCCC(=O)O)C[C@@H]1OC[C@H](C[C@@H]2O[C@H]2[C@@H](C)[C@H](C)O)[C@@H](O)[C@H]1O | -2.46%
38 | O=C1c2ccccc2C(=O)c2c1ccc(O)c2O | 11.3%
39 | Cc1nc(NS(=O)(=O)c2ccc(N)cc2)nc(C)c1Br | 5.21%
40 | O=C(O)c1ccc(OCCn2ccnc2)cc1 | -20.7%
